The results in this text go back to the antibiotic and cytotoxicity screens of Wong et al. (2023).

The campaign covered roughly 39,000 compounds. About 3,300 (8.5%) were called active. The full list was thinned out, with actives kept by preference.

This test concerns HepG2. As to the kind of experiment: cytotoxicity call (relative viability < 0.9). The conditions noted are these: 10 µM.
Take `CCCN(C)C[C@@H]1OCCCC[C@@H](C)Oc2ccc(NC(=O)C3CCCCC3)cc2C(=O)N([C@@H](C)CO)C[C@@H]1C`: the cytotoxicity call was “inactive”.
Regarding `CCNC(=O)C[C@H]1C=C[C@@H](NC(=O)C2CC2)[C@@H](CO)O1`, the cytotoxicity call was “inactive”.
Under `CC(=O)OC[C@@H](OC(C)=O)[C@H](OC(C)=O)[C@H](OC(C)=O)[C@H](OC(C)=O)[C@@H](COC(C)=O)OC(C)=O` stands “inactive”.
With `O=C1/C(=C/C=C/c2ccco2)CCC/C1=C\C=C\c1ccco1`, the cytotoxicity call is “inactive”.
For the compound `CCN(CCO)CCCC(C)Nc1ccnc2cc(Cl)ccc12.O=S(=O)(O)O` (stereo not drawn), the cytotoxicity call is “active”.
For the compound `COc1cccc(-c2ccc3c(c2)O[C@@H](CN(C)C(=O)C2CCC2)[C@@H](C)CN([C@H](C)CO)S3(=O)=O)c1`, the cytotoxicity call is “inactive”.
Consider `CC=C(C)C(=O)OC1C(OC(C)=O)C2(CO)C(O)CC3(C)C(=CCC4C5(C)CCC(OC6OC(C(=O)O)C(OC7OC(CO)C(O)C(O)C7O)C(O)C6OC6OC(CO)C(O)C(O)C6O)C(C)(CO)C5CCC43C)C2CC1(C)C` (stereo not drawn), for which the cytotoxicity call is “active”.
With `Cc1noc(C)c1NC(=O)N(C)C[C@H]1Oc2ccc(NC(=O)c3ccncc3)cc2CC(=O)N([C@H](C)CO)C[C@H]1C` the entry was “inactive”; with `N=C1SCCN1CC(=O)O`, “inactive”; with `C[C@@H]1CN([C@H](C)CO)C(=O)c2c(c3ccccc3n2C)-c2ccccc2CO[C@@H]1CN(C)S(=O)(=O)c1cn(C)cn1`, “inactive”.
Under `C[C@H]1CN([C@@H](C)CO)S(=O)(=O)c2ccc(C#Cc3cccnc3)cc2O[C@@H]1CN(C)C(=O)CN(C)C` stands “inactive”; under `C[C@H](CO)N1C[C@H](C)[C@H](CN(C)S(=O)(=O)c2ccccc2)Oc2ccc(NS(=O)(=O)c3cn(C)cn3)cc2CC1=O`, “inactive”.
Under `C[C@H](CO)N1C[C@H](C)[C@H](CN(C)Cc2ccc(-c3ccccc3)cc2)Oc2ccc(NC(=O)CCCCCC(=O)Nc3ccccc3N)cc2CC1=O` stands “active”.
Turning to `C[C@@H]1CN([C@H](C)CO)C(=O)Cc2cc(NS(=O)(=O)c3cn(C)cn3)ccc2O[C@H]1CN(C)C`, the cytotoxicity call is “inactive”.
Under `COc1ccc([C@H]([C@@H](O)Cc2ccccc2)N(C/C=C/[C@@H](O)c2ccccc2)[C@@H](Cc2ccccc2)C(OC)OC)cc1` stands “inactive”.
Take `C[C@@H]1CN([C@H](C)CO)C(=O)c2cc(NS(=O)(=O)c3ccc(Cl)cc3)ccc2O[C@@H](C)CCCCO[C@H]1CN(C)C(=O)Nc1ccccc1`: the cytotoxicity call is “inactive”.
Under `C[C@@H]1CN([C@H](C)CO)C(=O)c2cccc(NC(=O)Nc3ccc(C(F)(F)F)cc3)c2O[C@H]1CN(C)Cc1ccccc1` stands “inactive”; under `C[C@@H]1CCCCO[C@@H](CN(C)Cc2ccccc2)[C@@H](C)CN([C@@H](C)CO)C(=O)c2cc(NC(=O)Nc3ccc(C(F)(F)F)cc3)ccc2O1`, “active”.
Under `C[C@@H]1CCCCO[C@@H](CN(C)S(=O)(=O)c2ccccc2)[C@H](C)CN([C@H](C)CO)C(=O)c2cc(NC(=O)Nc3ccc(C(F)(F)F)cc3)ccc2O1` stands “inactive”; under `COc1ccc(CN(C)C[C@@H]2OCCCC[C@@H](C)Oc3ccc(NS(=O)(=O)c4cccs4)cc3C(=O)N([C@H](C)CO)C[C@H]2C)cc1`, “inactive”; under `COc1ccc(CN(C)C[C@H]2OCCCC[C@@H](C)Oc3ccc(NS(=O)(=O)c4ccc(Cl)cc4)cc3C(=O)N([C@@H](C)CO)C[C@H]2C)cc1`, “active”.
With `Cc1ccc(S(=O)(=O)Nc2ccc3c(c2)C(=O)N([C@H](C)CO)C[C@H](C)[C@@H](CN(C)Cc2ccc(Cl)c(Cl)c2)O3)cc1` the entry was “active”.
For `C=CCN(C#N)c1nc(N(C)C)nc(N(C)C)n1`, the cytotoxicity call was “inactive”.
Under `C[C@H](CO)N1C[C@H](C)[C@@H](CN(C)S(=O)(=O)c2cn(C)cn2)Oc2ncc(C3=CCCC3)cc2C1=O` stands “inactive”; under `C[C@@H]1CN([C@@H](C)CO)C(=O)c2cccc(NS(=O)(=O)c3ccccc3)c2O[C@@H]1CN(C)S(C)(=O)=O`, “inactive”; under `COc1ccc(NC(=O)Nc2ccc3c(c2)C(=O)N([C@@H](C)CO)C[C@@H](C)[C@H](CN(C)C(=O)Nc2cccc4ccccc24)OCCCC[C@@H](C)O3)cc1`, “inactive”.
With `CC(=O)N(O)CCCCCNC(=O)CC(O)(CC(=O)NCCCCCN(O)C(C)=O)C(=O)O` the entry was “inactive”.
With `OCc1cccc(Cn2cncn2)c1` the entry was “inactive”; with `COc1ccc([Si](C)(C)[C@H]2[C@H](CCO)O[C@@]3(C(=O)N(Cc4ccccc4)c4ccc(N5C(=O)c6cccc7cccc5c67)cc43)[C@@H]2C)cc1`, “active”.
In the case of `C[C@@H]1CN([C@@H](C)CO)C(=O)c2cccc(NS(=O)(=O)c3cn(C)cn3)c2O[C@H]1CN(C)Cc1ccncc1`, the cytotoxicity call is “inactive”.
With `C[C@@H]1CN([C@@H](C)CO)C(=O)c2cccc(NC(=O)c3cnccn3)c2O[C@H]1CN(C)C(=O)Nc1ccc2c(c1)OCO2` the entry was “inactive”; with `C[C@@H]1CN([C@H](C)CO)C(=O)c2cccc(NS(=O)(=O)c3ccc(F)cc3)c2O[C@@H]1CN(C)Cc1ccc(Cl)c(Cl)c1`, “inactive”.
Under `C[C@@H]1CN([C@H](C)CO)C(=O)c2cc(NC(=O)NC3CCCCC3)ccc2O[C@@H](C)CCCCO[C@H]1CN(C)Cc1ccc(C(F)(F)F)cc1` stands “inactive”; under `COCCN1CCC(N(Cc2ccc(-c3ccc(C(F)(F)F)cc3)cc2)C(=O)Cn2c(SCc3cccc(F)c3F)cc(=O)c3ccccc32)CC1`, “active”.
Under `C[C@H](CO)N1C[C@H](C)[C@H](CN(C)S(=O)(=O)c2ccc(Cl)cc2)Oc2ccc(NS(C)(=O)=O)cc2CC1=O` stands “inactive”.
In the case of `Nc1ccccc1C(=O)N1CCOCC1`, the cytotoxicity call is “inactive”.
With `C[C@@H]1CCCCO[C@@H](CN(C)C(=O)Nc2cccc3ccccc23)[C@H](C)CN([C@@H](C)CO)C(=O)c2cc(NC(=O)Nc3ccc(F)cc3)ccc2O1` the entry was “inactive”; with `Cc1cc(C)n(-c2nc3c(c(=O)n(CCN4CCOCC4)c(=O)n3C)n2C)n1`, “inactive”; with `Cc1ccc2nc(-c3ccncc3)cc(-c3ccccc3)c2c1`, “inactive”.
Under `COc1ccccc1CN1C(=O)c2ccccc2[C@](Cc2ccccc2I)(C(=O)NCCN2CCOCC2)[C@@H]1c1ccc(CO)cc1` stands “inactive”; under `COc1ccc(NC(=O)N2C[C@@H](O)COC[C@@H]3O[C@H](CC(=O)NCc4ccccc4OC)CC[C@H]32)cc1`, “inactive”.
Under `Cc1cc(C(=O)Nc2cccc3c2O[C@H](CN(C)S(=O)(=O)c2ccc(Cl)cc2)[C@@H](C)CN([C@@H](C)CO)C3=O)n(C)n1` stands “inactive”; under `C/C=C/c1ccc2c(c1)O[C@@H](CN(C)S(=O)(=O)c1ccccc1OC)[C@H](C)CN([C@@H](C)CO)S2(=O)=O`, “inactive”; under `COc1ccc(NC(=O)Nc2ccc3c(c2)C(=O)N([C@H](C)CO)C[C@H](C)[C@@H](CN(C)S(C)(=O)=O)O3)cc1`, “inactive”.
Consider `CN(C)C(=O)COC[C@]12COC[C@H]1CN(S(C)(=O)=O)C2`, for which the cytotoxicity call was “inactive”.
With `CCCNC(=O)c1cc2c(c(-c3cccc(-c4ccc(F)cc4)c3)n1)[C@H](CCO)N([S@@](=O)C(C)(C)C)C2` the entry was “inactive”; with `COc1ccc(S(=O)(=O)Nc2ccc3c(c2)CC(=O)N([C@@H](C)CO)C[C@@H](C)[C@H](CN(C)S(=O)(=O)c2ccccc2)O3)cc1`, “inactive”.
Turning to `O=C(C[C@@H]1CC[C@@H]2[C@H](COC[C@H](O)CN2C(=O)Nc2cccc(Cl)c2)O1)NCCCN1CCOCC1`, the cytotoxicity call is “inactive”.
Under `C[C@@H]1CN([C@@H](C)CO)C(=O)CCCn2nncc2CO[C@H]1CN(C)S(=O)(=O)c1ccc(-c2ccccc2)cc1` stands “inactive”; under `C[C@@H]1CN([C@H](C)CO)C(=O)c2cccc(NS(=O)(=O)c3ccc(F)cc3)c2O[C@@H]1CN(C)S(C)(=O)=O`, “inactive”.
With `C[C@@H]1CN([C@@H](C)CO)C(=O)c2cc(NC(=O)Nc3ccc4c(c3)OCO4)ccc2O[C@@H]1CN(C)Cc1ccc(C(F)(F)F)cc1` the entry was “inactive”; with `C[C@@H]1CN([C@H](C)CO)C(=O)c2cc(C#CCc3ccccc3)cnc2O[C@H]1CN(C)C(=O)Cc1cccnc1`, “inactive”; with `COC(=O)C1C2CC3c4[nH]c5cc(OC)ccc5c4CCN3CC2CC(OC(=O)c2cc(OC)c(OC)c(OC)c2)C1OC` (stereo not drawn), “active”.
Under `CC(C)NC(=O)Nc1cccc2c1O[C@H](CN(C)Cc1ccc3c(c1)OCO3)[C@H](C)CN([C@@H](C)CO)C2=O` stands “inactive”; under `CC(C)NCC(O)COc1cccc2[nH]c3ccccc3c12` (stereo not drawn), “active”; under `CCCNC(=O)C[C@H]1CC[C@@H]2[C@@H](COc3ccc(NS(=O)(=O)c4ccccc4C)cc3C(=O)N2C)O1`, “inactive”.
Consider `NCCC[C@H](NC(=O)[C@@H]1CCCN1C(=O)[C@@H]1CSSC[C@H](N)C(=O)N[C@@H](Cc2ccc(O)cc2)C(=O)N[C@@H](Cc2ccccc2)C(=O)N[C@@H](CCC(N)=O)C(=O)N[C@@H](CC(N)=O)C(=O)N1)C(=O)NCC(N)=O`, for which the cytotoxicity call is “active”.
Under `C[C@@H]1CCCCO[C@@H](CN(C)C(=O)C2CCCCC2)[C@H](C)CN([C@@H](C)CO)C(=O)c2cc(NC(=O)NC3CCCCC3)ccc2O1` stands “inactive”.
Under `C[C@H](CO)N1C[C@H](C)[C@@H](CN(C)S(=O)(=O)c2cn(C)cn2)Oc2ccc(NS(C)(=O)=O)cc2C1=O` stands “inactive”.
With `C[C@H](CO)N1C[C@H](C)[C@@H](CN(C)Cc2ccc(C(=O)O)cc2)OCCCC[C@H](C)Oc2ccc(NS(=O)(=O)c3ccccc3)cc2C1=O` the entry was “inactive”; with `C[C@@H]1CN([C@H](C)CO)C(=O)c2cccc(NC(=O)CCCCCC(=O)Nc3ccccc3N)c2O[C@H]1CN(C)Cc1ccc(Oc2ccccc2)cc1`, “inactive”.
With `COc1cc2c(cc1OC)CN(C(=O)[C@@H]1[C@H]3C(=O)O[C@H](c4ccccc4)[C@H](c4ccccc4)N3[C@H](c3ccc(O)cc3)[C@@]13C(=O)Nc1ccc(C#CC4(O)CCCCCC4)cc13)CC2`, the cytotoxicity call was “inactive”.
With `C[C@@H]1CN([C@H](C)CO)C(=O)Cc2cc(NC(=O)CCCN(C)C)ccc2O[C@@H]1CN(C)Cc1ccc(Oc2ccccc2)cc1` the entry was “active”; with `COc1ccc(CN(C)C[C@H]2OCCCC[C@@H](C)Oc3ccc(NS(=O)(=O)c4ccc(OC)cc4)cc3C(=O)N([C@H](C)CO)C[C@@H]2C)cc1`, “inactive”; with `C[C@@H]1CN([C@H](C)CO)C(=O)Cc2cc(NC(=O)Nc3ccc(C(F)(F)F)cc3)ccc2O[C@H]1CN(C)Cc1ccccc1`, “active”.
With `C[C@H]1CN([C@@H](C)CO)C(=O)c2cc(NC(=O)NC3CCCCC3)ccc2O[C@H]1CN(C)Cc1ccc(-c2ccccc2)cc1` the entry was “inactive”.
For the compound `COc1ccc2c3c([nH]c2c1)[C@@H](CO)N(C[C@]13CN(CCc2ccccc2)C1)C(=O)CN1CCOCC1`, the cytotoxicity call was “inactive”.
In the case of `C[C@H](CO)N1C[C@H](C)[C@@H](CN(C)CC2CCCCC2)OCCCC[C@H](C)Oc2ccc(NC(=O)Nc3ccc(C(F)(F)F)cc3)cc2C1=O`, the cytotoxicity call was “active”.
In the case of `CC(C)NCC(O)c1ccc(NS(C)(=O)=O)cc1.Cl` (stereo not drawn), the cytotoxicity call was “inactive”.
As to `COc1cccc(NC(=O)C[C@H]2CC[C@H]3[C@@H](COc4ccc(NC(=O)C5CCOCC5)cc4C(=O)N3C)O2)c1`, the cytotoxicity call is “inactive”.
Under `C[C@H](CO)N1C[C@H](C)[C@H](CN(C)Cc2ccc(Cl)c(Cl)c2)OCCCC[C@H](C)Oc2ccc(NC(=O)Nc3ccc(F)cc3)cc2C1=O` stands “active”; under `C[C@@H]1CCCCO[C@@H](CN(C)Cc2ccncc2)[C@H](C)CN([C@H](C)CO)C(=O)c2cc(NC(=O)Nc3ccc(C(F)(F)F)cc3)ccc2O1`, “active”; under `C[C@H]1CN([C@@H](C)CO)C(=O)Cc2cc(NC(=O)Nc3ccc(C(F)(F)F)cc3)ccc2O[C@H]1CN(C)Cc1ccc2c(c1)OCO2`, “inactive”.
Under `C[C@@H]1CN([C@@H](C)CO)C(=O)Cc2cc(NS(C)(=O)=O)ccc2O[C@H]1CN(C)C(=O)Nc1ccc(C(F)(F)F)cc1` stands “inactive”; under `CC(C)NC(=O)Nc1ccc2c(c1)C(=O)N([C@H](C)CO)C[C@@H](C)[C@H](CN(C)Cc1ccc(C(=O)O)cc1)O2`, “inactive”; under `C[C@@H]1CN([C@H](C)CO)C(=O)c2cc(NC(=O)Nc3ccc(C(F)(F)F)cc3)ccc2O[C@@H](C)CCCCO[C@H]1CN(C)Cc1ccc(C(F)(F)F)cc1`, “active”.
With `Oc1cccc(O)c1` the entry was “inactive”; with `COc1ccc(CN(C)C[C@@H]2OCCCC[C@@H](C)Oc3ccc(NC(=O)Nc4ccc(F)cc4)cc3C(=O)N([C@H](C)CO)C[C@@H]2C)cc1`, “inactive”.
